Test [1] in a line: resazurin metabolic signal in HepG2 cells – cell-based, resazurin fluorescence, 24 h, PK04 Diversity Set, profiling panel (AID 1172). The note with it: HepG2 viability, higher = more signal.
Test [2] can be described thus: budding yeast growth changes without added modifier – OD600, strain BY4716, 24 h, basal condition, primary screen (AID 1173). The conditions noted are these: S. cerevisiae BY4716 growth, OD600, 24 h; higher = more signal, called active from +8 up or from −8 down.
A short description of test [3]: viability profiling in MM1S myeloma cells – cell-based, resazurin fluorescence, basal, 24 h, PK04 Diversity Set, profiling panel (AID 1174).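 Note: MM1S multiple myeloma cell line.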 The conditions noted are these: higher = more signal, called active from +8 up or from −8 down.
Test [4] concerns the target Dihydroorotate dehydrogenase (quinone), mitochondrial (Plasmodium falciparum (isolate 3D7)) (UniProt Q08210). In words: inhibition of P. falciparum DHODH – biochemical, C-terminal His tag, absorbance 600 nm, primary screen (AID 1175).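 Note: recombinant parasite enzyme with a five histidine tag at its C terminus.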 The conditions noted are these: PfDHODH enzyme, DCIP absorbance 600 nm; higher = more signal, called active from +8 up or from −8 down.
Test [5] in a line: inhibition of PAO1 biofilm formation – strain PAO1, LB-PBS medium, absorbance 600 nm, primary screen (AID 1176). The conditions noted are these: P. aeruginosa PAO1 growth/biofilm, A600, 12 h; higher = more signal.
A short description of test [6]: growth modulation of vineyard yeast isolate – strain RM11-1a, OD600, basal, 24 h, primary screen (AID 1177).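 Note: cultures grown under basal conditions with no added stressor.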 The note with it: S. cerevisiae RM11-1a growth, OD600, 24 h; higher = more signal, called active from +8 up or from −8 down.
A short description of test [7]: growth of efflux-deficient E. coli DRC39 – strain DRC39, OD650, 24 h, E. coli filamentation inducers, primary screen (AID 1178).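 Note: growth measured as culture turbidity by optical density at 650 nm.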 The note with it: E. coli DRC39 acrAB, higher = more signal, called active from +8 up or from −8 down.
Test [8] in a line: growth of efflux-deficient E. coli DRC39 – strain DRC39, OD650, 48 h, E. coli filamentation inducers, primary screen (AID 1179).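 Note: screen aims at cell division blockers that make cells filament.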 The conditions noted are these: E. coli DRC39 delta-acrAB growth, higher = more signal, called active from +8 up or from −8 down.
Test [9] is described as follows: viability profiling in RPMI8226 myeloma cells – cell-based, resazurin fluorescence, basal, 24 h, PK04 Diversity Set, profiling panel (AID 1180).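 Note: RPMI8826 multiple myeloma cell line at 5000 cells per well.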 The note with it: higher = more signal. Background: The colour change of resazurin is a common sign of viable cells or microbes.
Test [10] deals with E3 ubiquitin-protein ligase XIAP (Homo sapiens) (UniProt P98170). In words: small molecules binding XIAP protein – biophysical, small-molecule microarray, fluorescence 635 nm, primary screen (AID 1181).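 Note: score merges 667 nm emission and signal to noise over triplicate slides.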 The conditions noted are these: higher = more signal.
Sequence of E3 ubiquitin-protein ligase XIAP (Homo sapiens) (P98170 whole entry, looked up, the tested form may be a part): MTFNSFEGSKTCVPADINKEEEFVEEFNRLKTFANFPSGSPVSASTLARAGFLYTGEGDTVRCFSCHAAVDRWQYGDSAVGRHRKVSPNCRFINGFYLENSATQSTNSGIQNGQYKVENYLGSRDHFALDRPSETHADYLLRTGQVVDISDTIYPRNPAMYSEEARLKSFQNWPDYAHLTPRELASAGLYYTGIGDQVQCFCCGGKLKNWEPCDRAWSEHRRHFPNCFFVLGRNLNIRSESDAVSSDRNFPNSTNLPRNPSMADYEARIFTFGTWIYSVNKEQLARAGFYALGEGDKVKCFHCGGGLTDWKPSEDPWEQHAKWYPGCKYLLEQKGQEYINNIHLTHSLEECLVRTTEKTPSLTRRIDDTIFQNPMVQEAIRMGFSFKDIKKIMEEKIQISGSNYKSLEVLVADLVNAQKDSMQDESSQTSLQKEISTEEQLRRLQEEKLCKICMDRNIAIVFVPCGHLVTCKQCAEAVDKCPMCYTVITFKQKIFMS
Test [11] concerns XIP peptide (Xip251-270) binding. The experiment in a line: XIP fragment 251-270 binding compounds – biochemical, small-molecule microarray, fluorescence 635/667 nm, 0.1 µg/mL protein, primary screen (AID 1182). The note with it: fluorescent protein binding, 635 nm, higher = more signal, called active from +8 up or from −8 down.
A further test concerns XIP peptide (Xip251-270). The experiment in a line: compounds binding XIP fragment 251-270 – biochemical, small-molecule microarray, fluorescence 635/667 nm, 0.5 µg/mL protein, primary screen (AID 1183). The note with it: fluorescence 635 nm, higher = more signal.
Test [12] in a line: blood-stage malaria parasite viability loss – strain 3D7, DAPI fluorescence, 100 nL, primary screen (AID 1184).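 Note: parasites grown inside human red blood cells in medium with human serum.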 The note with it: P. falciparum 3D7 growth, 3 d, higher = more signal.
For test [13], the target named is Homeobox protein Hox-A13 (Mus musculus) (UniProt Q62424). In words: disruptors of Hoxa13 oligonucleotide interaction – biochemical, fluorescence polarization, labeled oligonucleotide, primary screen (AID 1185). The conditions noted are these: Hoxa13:DNA binding, 15 min, higher = more signal, called active from +8 up or from −8 down. For orientation: Polarisation of emitted light reports the rotation of a fluorescent probe.
Sequence of Homeobox protein Hox-A13 (Mus musculus) (Q62424 whole entry, looked up): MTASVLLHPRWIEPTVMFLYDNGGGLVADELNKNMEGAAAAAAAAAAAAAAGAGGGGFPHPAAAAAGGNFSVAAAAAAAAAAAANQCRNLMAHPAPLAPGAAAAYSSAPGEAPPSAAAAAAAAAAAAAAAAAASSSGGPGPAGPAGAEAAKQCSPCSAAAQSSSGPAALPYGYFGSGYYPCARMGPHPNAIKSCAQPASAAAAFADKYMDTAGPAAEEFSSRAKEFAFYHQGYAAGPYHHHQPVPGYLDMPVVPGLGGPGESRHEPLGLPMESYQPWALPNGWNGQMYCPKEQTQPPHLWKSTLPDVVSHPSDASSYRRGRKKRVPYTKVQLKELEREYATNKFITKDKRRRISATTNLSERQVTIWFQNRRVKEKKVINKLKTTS

Test [14] is described as follows: blockers of DNA damage checkpoint Chk1 activation – imaging, HeLa, hydroxyurea, phospho-Chk1 antibody, percent positive cells, primary screen (AID 1186). The note with it: hydroxyurea-induced phospho-Chk1 immunofluorescence imaging, higher = more signal.
A short description of test [15]: blockers of DNA damage checkpoint Chk1 activation – imaging, HeLa, hydroxyurea, phospho-Chk1 nuclear intensity, primary screen (AID 1187). The note with it: hydroxyurea-induced phospho-Chk1 immunofluorescence imaging, higher = more signal.

Results on nine molecules are retold here after PubChem BioAssay.

Structures are written as SMILES. The source made the active and inactive calls. Unless noted, the rule behind the calls is not given here.

Sequence of Dihydroorotate dehydrogenase (quinone), mitochondrial (Plasmodium falciparum (isolate 3D7)) (Q08210 whole entry, looked up): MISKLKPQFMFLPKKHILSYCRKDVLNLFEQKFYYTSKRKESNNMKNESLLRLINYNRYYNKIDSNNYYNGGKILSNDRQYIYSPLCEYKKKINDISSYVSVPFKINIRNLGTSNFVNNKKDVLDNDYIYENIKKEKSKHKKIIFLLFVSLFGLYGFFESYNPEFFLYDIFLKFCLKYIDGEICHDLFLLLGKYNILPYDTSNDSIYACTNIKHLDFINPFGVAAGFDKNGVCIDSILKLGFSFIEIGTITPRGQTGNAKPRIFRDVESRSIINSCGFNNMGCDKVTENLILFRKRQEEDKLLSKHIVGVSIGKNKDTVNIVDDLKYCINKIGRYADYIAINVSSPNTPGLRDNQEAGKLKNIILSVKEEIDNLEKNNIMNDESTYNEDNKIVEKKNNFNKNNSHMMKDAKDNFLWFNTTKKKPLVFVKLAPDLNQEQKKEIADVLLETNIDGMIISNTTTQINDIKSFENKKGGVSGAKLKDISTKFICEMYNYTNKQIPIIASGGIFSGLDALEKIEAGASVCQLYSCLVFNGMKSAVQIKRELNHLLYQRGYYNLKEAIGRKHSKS

Consider `COC(=O)[C@@]1(Cc2ccccc2CN=[N+]=[N-])N=C(c2ccc(OCCCO)cc2)O[C@H]1c1ccccc1`, for which the z-score in test [1] was -2.6; in [2] it was 0.797 (inactive); in test [3], -5.44 (inactive); in test [5], 1.83 (inactive); in [6] it was 2.81 (inactive); in test [7] it was 0.759 (inactive). Also, the z-score in [8] was -0.783 (inactive); in test [9], -6.08; in test [12] it was -2.34; in test [13], -4.51 (inactive); in test [14], 0.022 (inactive); in [15], 0.55 (inactive). The composite z-score was 1.09 (inactive) in test [4], 0.162 in test [10], 2.54 (inactive) in test [11] and 0.766 with XIP peptide (Xip251-270).
Regarding `COC(=O)[C@@]1(Cc2ccc(OC)cc2)[C@H]2c3cc(C(=O)N4CCCC4)n(Cc4ccc(S(C)(=O)=O)cc4)c3C[C@H]2CN1C(=O)c1ccccc1`, the z-score in [1] is -0.707; in [2], 0.63 (inactive); in [3], -0.389 (inactive); in test [5], 0.122 (inactive); in test [6] it was 0.115 (inactive); in [7], -0.867 (inactive). For the same molecule, the z-score was -0.113 (inactive) in [8]; -0.84 in test [9]; -1.42 in test [12]; -3.91 (inactive) in test [13]; 0.364 (inactive) in [14]; 0.202 (inactive) in [15]. Moreover, the composite z-score in test [4] was -1.16 (inactive); in [10] it was 0.721; in [11], 0.807 (inactive); in the test on XIP peptide (Xip251-270) it was 0.511.
Consider `C=C(/C(=C/C[C@H](OC(=O)c1ccncc1)c1cccc(OCCO)c1)c1cnc2ccccc2c1)C(C)C`, for which the z-score in test [1] is -0.982; in test [2], -18.5 (active); in test [3] it was -1.09 (inactive); in [5] it was 0.285 (inactive); in [6], -22.1 (active); in test [7], 0.116 (inactive). The z-score in [8] was -0.147 (inactive); in [9] it was -0.911; in [12], -1.42; in [13], -5.01 (inactive); in [14], 0.654 (inactive); in test [15], 0.212 (inactive). Moreover, the composite z-score is -25.3 (active) in [4], 0.329 in test [10], 0.0082 (inactive) in test [11] and 0.67 in the test on XIP peptide (Xip251-270).
On to `O=C1C2C=CC(C(O)c3ccc4c(c3)OCO4)N(Nc3ccccc3)C2C(=O)N1c1ccccc1` (centres undefined), for which the z-score in test [1] was -0.0551; in test [2], 0.939 (inactive); in [3], -0.793 (inactive); in [5] it was 0.338 (inactive); in [6], 0.581 (inactive); in test [7], -0.0005 (inactive). For the same molecule, the z-score in [8] was -0.387 (inactive); in test [9], -0.827; in test [12], -0.214; in [13], -1.49 (inactive); in test [14] it was 0.104 (inactive); in [15] it was 0.614 (inactive). Further, the composite z-score in [4] was 0.0433 (inactive); in test [10], -0.0524; in test [11] it was 0.395 (inactive); with XIP peptide (Xip251-270) it was 0.795.
For the molecule `[N-]=[N+]=Nc1ccccc1[C@@H]1OC(c2ccc(OCCCO)cc2)=N[C@]1(Cc1ccccc1)C(=O)NCc1ccccc1`, the z-score in [1] is -0.421; in test [2] it was 0.152 (inactive); in [3], -3.62 (inactive); in [5], 0.563 (inactive); in test [6], 0.265 (inactive); in test [7], -0.324 (inactive). Also, the z-score in test [8] was -0.441 (inactive); in [9], -3.62; in [12], -1.97; in test [13], -0.694 (inactive); in test [14] it was 0.458 (inactive); in [15], 0.433 (inactive). Also, the composite z-score in test [4] is 0.613 (inactive); in test [10], 0.338; in test [11], 0.174 (inactive); in the test on XIP peptide (Xip251-270) it was 0.804.
Turning to `COCCOC(=O)N1C(=O)[C@@]2(c3ccccc31)[C@H](c1ccccc1OCCO)N1[C@H](c3ccccc3)[C@H](c3ccccc3)OC(=O)[C@H]1[C@@H]2C(N)=O`, the z-score in test [1] is -0.704; in test [2], 1.82 (inactive); in [3], -2.78 (inactive); in test [5] it was 2.07 (inactive); in test [6] it was 1.98 (inactive); in [7], 0.322 (inactive). In addition, the z-score in [8] is -0.528 (inactive); in test [9], -4.57; in test [12], -0.946; in test [13], -4.81 (inactive); in test [14] it was 0.0327 (inactive); in test [15], 0.12 (inactive). The composite z-score in test [4] is 0.565 (inactive); in test [10] it was -0.288; in test [11], 2.37 (inactive); with XIP peptide (Xip251-270) it was 0.784.
Take `COc1ccc(C#Cc2ccc3c(c2)[C@]2(C(=O)N3)[C@H](c3ccc(OCCO)cc3)N3[C@H](c4ccccc4)[C@H](c4ccccc4)OC(=O)[C@H]3[C@@H]2C(=O)N2CCc3cc(OC)c(OC)cc3C2)cc1`: the z-score in [1] was 0.36; in test [2], 2.06 (inactive); in [3], -0.224 (inactive); in [5], 2.68 (inactive); in test [6], 2.33 (inactive); in test [7] it was -0.479 (inactive). Besides, the z-score is -0.324 (inactive) in [8]; 0.0844 in [9]; -1.92 in [12]; 2.11 (inactive) in [13]; -0.0018 (inactive) in test [14]; 0.0006 (inactive) in test [15]. The composite z-score was -1.84 (inactive) in [4], 0.107 in test [10], 0.119 (inactive) in test [11] and 0.659 in the test with XIP peptide (Xip251-270).
For the molecule `COC(=O)C(CC#Cc1ccc2c(c1)[C@]1(C(=O)N2)[C@H](c2ccc(O)cc2)N2[C@H](c3ccccc3)[C@H](c3ccccc3)OC(=O)[C@H]2[C@@H]1C(=O)N1CCCCCCC1)C(=O)OC`, the z-score is -0.123 in [1]; 0.303 (inactive) in test [2]; -0.961 (inactive) in [3]; 1.6 (inactive) in test [5]; 0.27 (inactive) in [6]; 0.196 (inactive) in [7]. For the same molecule, the z-score in test [8] was -0.0767 (inactive); in test [9], -3.94; in test [12], -1.92; in [13] it was 2.08 (inactive); in test [14] it was -0.0422 (inactive); in [15] it was 0.413 (inactive). The composite z-score in test [4] was -7.28 (inactive); in test [10], 0.557; in test [11] it was 0.225 (inactive); in the test on XIP peptide (Xip251-270), 0.59.
With `COc1ccc([Si](C)(C)[C@H]2[C@H](CCO)O[C@@]3(C(=O)N(Cc4ccc(N5C(=O)c6ccccc6Oc6ccccc65)cc4)c4ccccc43)[C@@H]2C)cc1`, the z-score in test [1] was -1.49; in [2], 0.884 (inactive); in [3] it was -3.52 (inactive); in test [5], 2.72 (inactive); in test [6], 4.11 (inactive); in [7] it was 1.78 (inactive). The z-score was 0.987 (inactive) in [8]; -3.67 in test [9]; -1.67 in [12]; -1.05 (inactive) in test [13]; -0.557 (inactive) in test [14]; -0.583 (inactive) in test [15]. Further, the composite z-score is 0.198 (inactive) in [4], -0.115 in test [10], -0.136 (inactive) in test [11] and 0.0004 in the test with XIP peptide (Xip251-270).
